Our source for the inhibition values is ChEMBL document CHEMBL1961873, “Compounds: GSK PKIS; Assays: Nanosyn kinase panel” (2012).

Molecules are shown by their SMILES.

The target in assay [1] is Death-associated protein kinase 1 (Homo sapiens) (UniProt P53355). Particulars: at 1 µM.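 Further: each value is a mean inhibition figure.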
Assay [2] concerns the target T1, Serine/threonine-protein kinase DCLK2 (Homo sapiens) (UniProt Q8N568).
T1 sequence (whole entry): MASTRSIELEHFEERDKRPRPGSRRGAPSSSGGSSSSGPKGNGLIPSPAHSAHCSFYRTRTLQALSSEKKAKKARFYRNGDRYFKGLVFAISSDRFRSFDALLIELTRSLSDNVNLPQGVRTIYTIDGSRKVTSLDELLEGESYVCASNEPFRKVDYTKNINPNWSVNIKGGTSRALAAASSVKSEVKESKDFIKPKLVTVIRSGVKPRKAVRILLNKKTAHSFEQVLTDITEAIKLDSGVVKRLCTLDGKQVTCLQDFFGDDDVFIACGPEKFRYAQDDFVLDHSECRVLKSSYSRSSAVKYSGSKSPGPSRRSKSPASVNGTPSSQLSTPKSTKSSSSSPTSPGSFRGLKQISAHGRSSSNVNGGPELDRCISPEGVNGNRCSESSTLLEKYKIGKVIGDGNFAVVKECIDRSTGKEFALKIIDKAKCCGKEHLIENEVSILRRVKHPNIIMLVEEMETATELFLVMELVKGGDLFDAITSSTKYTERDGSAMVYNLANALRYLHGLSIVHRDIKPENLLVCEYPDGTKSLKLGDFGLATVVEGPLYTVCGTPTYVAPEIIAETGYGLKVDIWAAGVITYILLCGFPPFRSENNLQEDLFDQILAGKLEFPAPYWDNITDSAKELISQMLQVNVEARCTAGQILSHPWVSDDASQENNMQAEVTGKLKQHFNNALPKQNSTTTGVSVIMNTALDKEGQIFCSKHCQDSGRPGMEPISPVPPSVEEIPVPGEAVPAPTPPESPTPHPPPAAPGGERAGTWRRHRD
The settings on record: at 0.1 µM.

In assay [3] the target is T1, Serine/threonine-protein kinase DCLK2 (Homo sapiens). Particulars: at 1 µM.
Assay [4] has as its target MAP kinase-activated protein kinase 2 (Homo sapiens) (UniProt P49137). The settings on record: at 0.1 µM.
Assay [5] shares this target. The settings on record: at 1 µM.
Assay [6] deals with MAP kinase-activated protein kinase 3 (Homo sapiens) (UniProt Q16644). Particulars: at 0.1 µM.
Assay [7] has the same target. Particulars: at 1 µM.
The target of assay [8] is Serine/threonine-protein kinase MARK1 (Homo sapiens) (UniProt Q9P0L2). Particulars: at 0.1 µM.
Assay [9] shares this target. The settings on record: at 1 µM.
Assay [10] concerns the target MAP/microtubule affinity-regulating kinase 3 (Homo sapiens) (UniProt P27448). Particulars: at 0.1 µM.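 Further: mean percent inhibition of MARK3 kinase activity, measured within the GSK PKIS screening panel.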

Chain of Death-associated protein kinase 1 (Homo sapiens) (P53355 whole entry, looked up): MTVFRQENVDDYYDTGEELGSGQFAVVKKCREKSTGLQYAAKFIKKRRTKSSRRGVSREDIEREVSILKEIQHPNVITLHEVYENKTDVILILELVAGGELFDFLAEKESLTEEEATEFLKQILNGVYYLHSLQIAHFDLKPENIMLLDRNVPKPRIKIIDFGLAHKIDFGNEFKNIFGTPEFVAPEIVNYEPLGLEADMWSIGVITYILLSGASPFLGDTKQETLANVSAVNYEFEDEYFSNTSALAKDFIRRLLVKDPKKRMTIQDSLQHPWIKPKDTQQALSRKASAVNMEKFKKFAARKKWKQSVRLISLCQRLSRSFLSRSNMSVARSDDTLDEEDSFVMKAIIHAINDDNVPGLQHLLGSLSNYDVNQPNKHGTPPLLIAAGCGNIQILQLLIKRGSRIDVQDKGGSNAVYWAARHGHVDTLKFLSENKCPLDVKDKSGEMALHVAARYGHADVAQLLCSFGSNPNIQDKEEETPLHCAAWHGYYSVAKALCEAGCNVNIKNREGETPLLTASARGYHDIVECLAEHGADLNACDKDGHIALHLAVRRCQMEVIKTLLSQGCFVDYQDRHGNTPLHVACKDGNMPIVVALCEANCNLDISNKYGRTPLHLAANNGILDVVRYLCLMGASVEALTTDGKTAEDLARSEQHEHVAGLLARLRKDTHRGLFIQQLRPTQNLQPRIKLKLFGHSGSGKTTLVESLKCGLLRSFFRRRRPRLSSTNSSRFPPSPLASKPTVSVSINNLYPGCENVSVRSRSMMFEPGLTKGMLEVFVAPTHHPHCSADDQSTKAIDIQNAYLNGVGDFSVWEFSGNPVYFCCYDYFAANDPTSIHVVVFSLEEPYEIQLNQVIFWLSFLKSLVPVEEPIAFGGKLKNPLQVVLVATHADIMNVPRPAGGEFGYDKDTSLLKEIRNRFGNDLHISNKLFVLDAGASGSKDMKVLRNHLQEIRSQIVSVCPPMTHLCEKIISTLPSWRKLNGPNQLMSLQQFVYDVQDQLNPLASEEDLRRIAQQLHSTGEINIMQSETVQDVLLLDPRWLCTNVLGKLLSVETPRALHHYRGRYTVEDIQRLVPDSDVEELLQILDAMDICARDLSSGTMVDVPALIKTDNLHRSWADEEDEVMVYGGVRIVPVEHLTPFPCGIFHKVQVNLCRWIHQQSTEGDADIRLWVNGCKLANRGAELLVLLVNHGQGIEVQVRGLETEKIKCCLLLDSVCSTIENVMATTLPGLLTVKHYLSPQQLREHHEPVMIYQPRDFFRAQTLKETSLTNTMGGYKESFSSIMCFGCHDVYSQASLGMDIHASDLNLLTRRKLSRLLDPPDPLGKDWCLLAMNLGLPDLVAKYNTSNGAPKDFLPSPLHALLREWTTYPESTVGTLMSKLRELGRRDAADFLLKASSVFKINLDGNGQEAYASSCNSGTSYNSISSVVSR
Chain of MAP kinase-activated protein kinase 3 (Homo sapiens) (Q16644 whole entry, looked up): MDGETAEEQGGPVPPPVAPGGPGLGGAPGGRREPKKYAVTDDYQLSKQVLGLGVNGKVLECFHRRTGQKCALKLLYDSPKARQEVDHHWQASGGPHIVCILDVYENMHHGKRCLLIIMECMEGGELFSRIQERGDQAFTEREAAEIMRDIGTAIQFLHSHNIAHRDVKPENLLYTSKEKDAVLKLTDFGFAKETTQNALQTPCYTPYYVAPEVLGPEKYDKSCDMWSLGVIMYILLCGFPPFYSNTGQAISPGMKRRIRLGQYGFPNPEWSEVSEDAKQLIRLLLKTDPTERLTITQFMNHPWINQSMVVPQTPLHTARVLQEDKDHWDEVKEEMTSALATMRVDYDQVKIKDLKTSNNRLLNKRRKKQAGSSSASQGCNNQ
Chain of MAP/microtubule affinity-regulating kinase 3 (Homo sapiens) (P27448 whole entry, looked up): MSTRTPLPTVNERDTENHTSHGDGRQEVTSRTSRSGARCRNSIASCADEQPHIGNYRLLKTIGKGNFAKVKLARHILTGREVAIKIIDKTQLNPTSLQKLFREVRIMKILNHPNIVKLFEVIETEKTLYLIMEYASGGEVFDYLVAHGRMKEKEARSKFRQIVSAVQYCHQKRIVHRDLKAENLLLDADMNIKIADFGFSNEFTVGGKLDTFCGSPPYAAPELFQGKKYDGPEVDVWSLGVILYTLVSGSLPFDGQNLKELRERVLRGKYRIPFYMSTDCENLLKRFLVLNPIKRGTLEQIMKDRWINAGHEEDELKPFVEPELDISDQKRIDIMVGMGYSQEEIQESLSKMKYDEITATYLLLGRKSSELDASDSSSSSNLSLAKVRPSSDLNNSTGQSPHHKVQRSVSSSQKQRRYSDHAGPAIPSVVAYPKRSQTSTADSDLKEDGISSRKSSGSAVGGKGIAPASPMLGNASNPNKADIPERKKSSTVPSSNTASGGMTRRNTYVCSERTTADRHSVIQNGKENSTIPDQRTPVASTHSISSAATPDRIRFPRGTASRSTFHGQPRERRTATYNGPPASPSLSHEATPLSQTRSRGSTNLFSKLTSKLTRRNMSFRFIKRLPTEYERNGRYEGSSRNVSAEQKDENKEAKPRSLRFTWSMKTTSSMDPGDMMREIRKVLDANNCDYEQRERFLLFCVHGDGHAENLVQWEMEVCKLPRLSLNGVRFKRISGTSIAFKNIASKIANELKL
Chain of MAP kinase-activated protein kinase 2 (Homo sapiens) (P49137 whole entry, looked up): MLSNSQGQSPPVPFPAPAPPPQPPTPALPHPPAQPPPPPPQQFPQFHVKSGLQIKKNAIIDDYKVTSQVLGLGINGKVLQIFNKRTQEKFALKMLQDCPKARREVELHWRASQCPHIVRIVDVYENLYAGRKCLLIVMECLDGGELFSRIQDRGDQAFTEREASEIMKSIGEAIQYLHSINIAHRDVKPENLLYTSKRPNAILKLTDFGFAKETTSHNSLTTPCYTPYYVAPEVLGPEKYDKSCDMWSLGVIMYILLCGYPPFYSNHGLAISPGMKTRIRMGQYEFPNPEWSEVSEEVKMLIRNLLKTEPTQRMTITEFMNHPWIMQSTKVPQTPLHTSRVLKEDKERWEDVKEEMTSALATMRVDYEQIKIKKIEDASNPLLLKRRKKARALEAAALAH
Chain of Serine/threonine-protein kinase MARK1 (Homo sapiens) (Q9P0L2 whole entry, looked up): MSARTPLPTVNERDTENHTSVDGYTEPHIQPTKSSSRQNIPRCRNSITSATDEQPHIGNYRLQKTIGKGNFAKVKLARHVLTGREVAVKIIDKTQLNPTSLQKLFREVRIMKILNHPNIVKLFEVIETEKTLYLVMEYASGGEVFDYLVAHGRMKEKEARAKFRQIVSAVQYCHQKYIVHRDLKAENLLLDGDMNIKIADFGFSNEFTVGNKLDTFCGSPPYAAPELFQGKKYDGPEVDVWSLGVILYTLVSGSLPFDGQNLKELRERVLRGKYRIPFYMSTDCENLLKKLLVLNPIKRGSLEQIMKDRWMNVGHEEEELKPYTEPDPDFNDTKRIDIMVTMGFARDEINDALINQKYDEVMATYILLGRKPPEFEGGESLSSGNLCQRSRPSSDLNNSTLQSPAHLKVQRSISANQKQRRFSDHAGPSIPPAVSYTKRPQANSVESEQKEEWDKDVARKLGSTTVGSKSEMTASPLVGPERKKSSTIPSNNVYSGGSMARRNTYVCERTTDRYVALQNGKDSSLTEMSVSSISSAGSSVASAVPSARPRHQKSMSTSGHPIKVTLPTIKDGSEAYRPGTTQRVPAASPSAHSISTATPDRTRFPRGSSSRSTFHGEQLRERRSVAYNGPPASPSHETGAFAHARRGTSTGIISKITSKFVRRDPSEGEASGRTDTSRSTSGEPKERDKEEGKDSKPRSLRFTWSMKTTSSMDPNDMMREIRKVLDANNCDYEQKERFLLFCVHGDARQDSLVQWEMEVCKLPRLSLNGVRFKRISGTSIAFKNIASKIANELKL

For `COc1cccc(-n2ncc3c(N/N=C/c4ccc(C)cc4)ncnc32)c1`, the inhibition – broadly, the change of the read-out against control, counted positive when it falls – was -4.37% in [1]; 0.26% in assay [2]; 2.82% in assay [3]; -0.94% in assay [4]; 0.98% in [5]; -0.57% in [6]. Moreover, the inhibition in assay [7] was -0.87%; in [8] it was 3.16%; in assay [9], 6.21%; in [10], 2.69%.
Turning to `COc1cc2ncnc(Nc3ccc4c(cnn4Cc4ccccc4)c3)c2cc1OC`, the inhibition was 8.23% in assay [1]; -1.15% in assay [2]; 0.67% in assay [3]; 2.78% in assay [4]; 4.35% in [5]; 6.95% in assay [6]. Moreover, the inhibition in assay [7] came out at 9.14%; in assay [8], 1.12%; in assay [9], 3.17%; in assay [10], 0.1%.
Consider `O=C1Nc2ccccc2/C1=C/Nc1ccc2[nH]c(=O)[nH]c2c1`, for which the inhibition in assay [1] was 2.63%; in assay [2], 0.75%; in assay [3] it was -0.33%; in assay [4], 2.44%; in assay [5], 2.97%; in assay [6], 6.76%. The inhibition worked out at 8.08% in assay [7], 6.25% in assay [8], 32.5% in assay [9] and 2.47% in assay [10].
`COc1cc2ncn(-c3cc(OCc4ccccc4S(C)(=O)=O)c(C#N)s3)c2cc1OC`: the inhibition in assay [1] worked out at 6.48%; in [2] it was 1.77%; in assay [3], 0.47%; in assay [4], 1.6%; in [5] it was 1.54%; in [6], 3.38%. Also, the inhibition in assay [7] is 4.59%; in assay [8], 36.9%; in assay [9], 80%; in [10], 49.6%.
Regarding `[O-][S+]1CCN(Cc2ccc(-c3ccc4ncnc(Nc5ccc(OCc6ccccc6)c(Cl)c5)c4c3)o2)CC1`, the inhibition was found to be 0.97% in assay [1]; 0.43% in assay [2]; 1.8% in assay [3]; 1% in assay [4]; 0.44% in assay [5]; 6.01% in [6]. Besides, the inhibition in [7] was 8.71%; in [8], 1.37%; in [9], 2.21%; in [10], -0.92%.
As for `Cc1ccc(O)cc1Nc1ccnc2ccc(S(C)(=O)=O)cc12`, the inhibition came to 13.2% in assay [1]; 2.11% in assay [2]; 1.09% in [3]; 4.78% in assay [4]; 5.17% in [5]; 14.2% in assay [6]. Also, the inhibition was determined as 24.2% in [7], 4.73% in [8], 7.33% in assay [9] and 2.7% in assay [10].
As for `Cc1cc(Cl)cc2c1NC(=O)C2=NNc1ccc(S(N)(=O)=O)cc1`, the inhibition stood at 3.49% in assay [1]; 1.05% in [2]; 6.07% in assay [3]; 1.56% in assay [4]; 1.44% in assay [5]; 0.78% in assay [6]. Moreover, the inhibition amounted to 2.25% in assay [7], 2.46% in assay [8], 4.87% in assay [9] and 3.64% in assay [10].
On to `CCn1c(-c2nonc2N)nc2ccc(F)cc21`, for which the inhibition was 10.7% in [1]; 0.68% in [2]; 0.5% in assay [3]; 2.81% in assay [4]; 3.62% in assay [5]; 4.6% in [6]. The inhibition in assay [7] is 5.57%; in [8], 14.8%; in assay [9], 6.7%; in assay [10] it was 2.41%.
For `CC(C)c1ccc(Nc2nccc(-c3cnn4ncccc34)n2)cc1`, the inhibition was -2.33% in assay [1]; 0.5% in [2]; -1.7% in assay [3]; 0.86% in assay [4]; 0.39% in assay [5]; 3.55% in assay [6]. The inhibition in assay [7] was 6.14%; in [8], 0.51%; in [9], 4.24%; in assay [10], 2.56%.
Regarding `c1ccc(Nc2ncc(-c3ccccc3)o2)cc1`, the inhibition was found to be 5.31% in [1]; 0.92% in assay [2]; 3.72% in assay [3]; 1.35% in assay [4]; 2.04% in assay [5]; 4.43% in assay [6]. The inhibition in assay [7] worked out at 5.91%; in assay [8] it was 1.31%; in [9] it was 4.58%; in assay [10], 1.16%.
`CN1CCN(C(=O)c2ccc(NC(=O)Nc3ccc(N(C)c4ccnc(Nc5ccc(CS(C)(=O)=O)cc5)n4)cc3)cc2)CC1`: the inhibition in [1] was 2.64%; in [2], -0.43%; in assay [3], 0.81%; in [4] it was 0.81%; in [5], 1.86%; in [6] it was 2.24%. For the same compound, the inhibition amounted to 3.23% in assay [7], 1.73% in assay [8], 15.2% in assay [9] and 2.96% in assay [10].
As to `CN(C)CCCn1c(-c2nonc2N)nc2cnccc21`, the inhibition in assay [1] turned out to be 5.9%; in assay [2] it was 0.05%; in assay [3] it was 2.05%; in assay [4], 2.54%; in assay [5], 1.94%; in assay [6] it was 4.24%. In addition, the inhibition in [7] came to 4.17%; in assay [8], 3.64%; in [9] it was 6.1%; in assay [10], 4.25%.
`CN(c1ccc(NC(=O)Nc2ccc(OC(F)(F)F)cc2)cc1)c1ccnc(Nc2cccc(S(N)(=O)=O)c2)n1`: the inhibition in assay [1] is 2.02%; in assay [2], -2.05%; in [3] it was 0.7%; in [4], 0.67%; in assay [5], -0.37%; in assay [6], 2.5%. The inhibition stood at 7.62% in [7], 0.28% in assay [8], 2.36% in assay [9] and 1.62% in [10].
`Nc1ccc(C#Cc2cncnc2Nc2ccc(OCc3cccc(F)c3)c(Cl)c2)cc1`: the inhibition in assay [1] is 1.54%; in assay [2] it was -0.36%; in assay [3] it was -0.03%; in assay [4], 2.17%; in assay [5] it was 0.48%; in [6], 4.18%. The inhibition in assay [7] was determined as 4.4%; in assay [8], 2.19%; in [9], 3.58%; in assay [10], 2.93%.
As to `NS(=O)(=O)c1ccc(Nc2cc(-c3cccc(O)c3)n[nH]2)cc1`, the inhibition in assay [1] is 8.63%; in assay [2], 0.84%; in assay [3], 0.2%; in assay [4], 1.88%; in [5], 2.79%; in assay [6] it was 4.03%. Further, the inhibition in assay [7] stood at 4.03%; in assay [8], 5.12%; in assay [9] it was 11.5%; in assay [10], 5.96%.
`Cc1ccc2c(-c3ccnc(Nc4cccc(C(F)(F)F)c4)n3)c(-c3ccccc3)nn2n1`: the inhibition in assay [1] is -5.56%; in assay [2], 0.64%; in assay [3], 2.53%; in assay [4] it was -1.16%; in [5], -0.78%; in assay [6], 15.6%. Also, the inhibition is 27.2% in assay [7], 1.58% in assay [8], 4.76% in assay [9] and -0.41% in assay [10].
As to `CN(C)C(=O)O[C@H]1CN[C@H](C#Cc2cc3ncnc(Nc4ccc(OCc5cccc(F)c5)c(Cl)c4)c3s2)C1`, the inhibition in assay [1] is 2.24%; in assay [2], -0.33%; in [3], 2.04%; in assay [4], 1.5%; in [5], 0.84%; in assay [6] it was 2.84%. Further, the inhibition in [7] amounted to 2.58%; in assay [8], 2.51%; in assay [9] it was 2.11%; in assay [10], 2.14%.
